Test results as given in PubChem BioAssay.
Activity calls are given as the source filed them.

test system: not listed separately; assay: splicing luciferase reporter signal modulators, primary screen, spliceosome inhibition project, cell-based, HEK293, splice +/- reporter (AID 1101); settings: luminescence, 24 h, higher = more signal, called active from +8 up or from −8 down;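 note: HEK293 cells carrying a splicing-competent luciferase reporter gene; test concentration not given here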

Structure (SMILES) | z-score
[N-]=[N+]=NCc1ccccc1[C@H]1OC(c2ccc(OCCCO)cc2)=N[C@@]1(CCS(=O)(=O)c1ccccc1)C(=O)N1CCOCC1 | -0.0598 (inactive)
N[C@@H](Cc1ccccc1)Cn1cc(-c2ccccc2)nn1 | -1.38 (inactive)
CC(C)CNC(=O)[C@@]1(c2ccc([N+](=O)[O-])cc2)CC(=O)N(CC23CC4CC(CC(C4)C2)C3)[C@@H]1c1ccc(CO)cc1I | -0.125 (inactive)
O=C(CCN1CCOCC1)c1cccc(O)c1 | 0.964 (inactive)
COC(=O)C(CC#Cc1ccc2c(c1)[C@]1(C(=O)N2)[C@H](c2ccc(OCCO)cc2)N2[C@H](c3ccccc3)[C@H](c3ccccc3)OC(=O)[C@H]2[C@@H]1C(=O)NC[C@H](O)c1ccccc1)C(=O)OC | 0.348 (inactive)
C#CCN(C(/C=C/c1ccccc1)CO)C(C(=O)O)c1ccccc1 (configuration not stated) | -1.89 (inactive)
COc1ccc(C(=O)Nc2cccc(CN3C(=O)[C@@]4(O[C@@H](CCn5cc(CCO)nn5)[C@H]([Si](C)(C)c5ccc(OC)cc5)[C@H]4C)c4ccccc43)c2)cc1 | -1.16 (inactive)
O=C(CS)NCCCCCCNC(=O)[C@@H]1C[C@@H]2C(=O)N3CCC[C@H]3C(=O)N2[C@@H]1c1ccc(O)cc1 | 0.552 (inactive)
CCCNC(=O)[C@@]1(c2ccc([N+](=O)[O-])cc2)CC(=O)N(CC23CC4CC(CC(C4)C2)C3)[C@@H]1c1ccc(CO)cc1 | 0.228 (inactive)
CC(C)c1ccc(NN2C(C(O)c3c(F)cccc3Cl)C=CC3C(=O)N(c4ccccc4)C(=O)C32)cc1 (configuration not stated) | -1.11 (inactive)
COc1ccc([Si](C)(C)[C@@H]2[C@@H](CCn3cc([C@H](O)c4ccccc4)nn3)O[C@]3(C(=O)N(Cc4ccc(N5C(=O)c6cccc7cccc5c67)cc4)c4ccccc43)[C@H]2C)cc1 | -1.5 (inactive)
[N-]=[N+]=Nc1ccccc1C[C@]1(C(=O)NCCN2CCOCC2)N=C(c2ccc(OCCCO)cc2)O[C@H]1c1ccccc1 | 0.183 (inactive)
COC(=O)C[C@@H]1C[C@H](C)[C@]2(O1)C(=O)N(Cc1ccccc1)c1ccc(NC(C)=O)cc12 | 0.247 (inactive)
Cc1ccc([C@H]2C(C(=O)O)=C[C@@H](C)N2S(=O)(=O)c2ccc(C)cc2)cc1 | 0.709 (inactive)
O=C1O[C@H](c2ccccc2)[C@H](c2ccccc2)N2[C@H]1[C@@H](C(=O)O)[C@]1(C(=O)Nc3ccc(C#CC4=CCCCC4)cc31)[C@H]2c1ccc(OCCO)cc1 | -0.248 (inactive)
C=CC(=C)C1=CCO[C@@H]1[C@H]1CCCN1S(=O)(=O)c1ccccc1[N+](=O)[O-] | -0.626 (inactive)
CCC(CC)C(O)C1C=CC2C(=O)N(c3ccccc3)C(=O)C2N1Nc1ccc(C#N)cc1 (configuration not stated) | 1.22 (inactive)
CC(C)N1C(=O)c2ccccc2[C@@H](C(=O)NCCCN(C)C)[C@@H]1c1ccc(CO)cc1 | -0.472 (inactive)
COC(=O)[C@@]1(Cc2ccc(F)cc2)[C@H]2c3cc(C(=O)N4CCCC4)n(Cc4cccc5ccccc45)c3C[C@H]2CN1C(=O)c1ccccc1 | -2.29 (inactive)
CCOC(=O)[C@H]1C/C=C/C[C@H](C(=O)OCC)C(=O)O[C@H]2[C@@H](OC)O[C@H](CO)[C@@H](OC(=O)Nc3ccc4c(c3)OCO4)[C@@H]2OC1=O | -1.14 (inactive)
COCC(=C=CC[C@@H](O)c1ccc(CO)o1)CCO | -2.32 (inactive)
Cc1cc(C)c(C(O)C2C=CC3C(=O)N(c4ccccc4)C(=O)C3N2Nc2ccc(C#N)cc2)c(C)c1 (configuration not stated) | 0.757 (inactive)
COc1ccc(C#Cc2ccc3c(c2)[C@]2(C(=O)N3)[C@H](c3ccc(O)cc3)N3[C@H](c4ccccc4)[C@H](c4ccccc4)OC(=O)[C@H]3[C@@H]2C(=O)N2CCCCCCC2)cc1 | -0.844 (inactive)
O=C1C2C=CC(C(O)c3ccc(F)cc3)N(Nc3ccccc3)C2C(=O)N1c1ccccc1 (configuration not stated) | 0.444 (inactive)
COc1cc2c(cc1OC)CN(C(=O)[C@@H]1[C@H]3C(=O)O[C@H](c4ccccc4)[C@H](c4ccccc4)N3[C@H](c3ccccc3OCCO)[C@@]13C(=O)Nc1ccc(C#CCNC(N)=O)cc13)CC2 | 0.095 (inactive)
Cc1ccc(F)cc1S(=O)(=O)N[C@@H]1CCN(Cc2ccc(-c3ccccc3)cc2)C1 | 1.18 (inactive)

molecular target: Fibroblast growth factor 10 (Homo sapiens) (UniProt O15520); assay: FGF10 binders on small-molecule microarrays, primary screen, biochemical, small-molecule microarray, 635 nm fluorescence (AID 1102); settings: FGF10 binding, fluorescence 635 nm, higher = more signal
Sequence (O15520 whole entry, looked up): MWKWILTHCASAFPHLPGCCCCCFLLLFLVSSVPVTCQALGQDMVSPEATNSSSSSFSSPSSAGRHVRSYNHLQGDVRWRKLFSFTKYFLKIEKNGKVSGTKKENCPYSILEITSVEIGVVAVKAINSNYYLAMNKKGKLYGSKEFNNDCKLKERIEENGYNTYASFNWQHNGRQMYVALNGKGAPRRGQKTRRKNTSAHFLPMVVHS

Structure (SMILES) | composite z-score
CCOC(=O)C[C@H]1[C@H](OC(=O)c2ccc(-c3ccccc3)cc2)[C@@H](NC(=O)Cc2ccc(OC)cc2)c2cc(OCCCO)ccc2N1C(=O)c1ccc2ccccc2n1 | 0.181
C=CC[C@@]1(C(=O)NCC(O)CO)N=C(c2ccc(OCCCO)cc2)O[C@@H]1c1ccccc1N=[N+]=[N-] (some centres not stated) | 0.618
CCCCC=C[C@@H](NC(=O)c1ccco1)c1ccccc1 | 0.689
CC(C)(C)OC(=O)CC[C@@]1(C(=O)NCCN2CCOCC2)N=C(c2ccc(OCCCO)cc2)O[C@@H]1c1ccccc1 | 1.01
CC(C)(C)N1CC=CC23O[C@@H]4C=CCOC(=O)[C@@H]4[C@H]2C(=O)N(CCCCCO)[C@@H]3C1=O (some centres not stated) | -0.804
COc1ccc(C(O)C2C=CC3C(=O)N(c4ccccc4)C(=O)C3N2Nc2ccc([N+](=O)[O-])cc2)cc1OCc1ccccc1 (configuration not stated) | 1.02
CN(C)C(=O)[C@]1(CCC(=O)OC(C)(C)C)N=C(c2ccc(OCCCO)cc2)O[C@@H]1c1ccccc1N=[N+]=[N-] | 1.25
O=C1OCC=C[C@H]2OC34C=CCN(c5ccc6ccccc6c5)C(=O)[C@H]3N(CCCO)C(=O)[C@@H]4[C@@H]12 (some centres not stated) | -0.709
COC(=O)c1c(CC[C@@H](CO)NC(=O)N[C@@H](Cc2ccccc2)Cn2cc(C3(O)CCCCC3)nn2)oc(C(C)=O)c1C(=O)OC | 1.31
C=CCOC(=O)[C@H]1[C@@H]2C(=O)O[C@@H](c3ccccc3)[C@@H](c3ccccc3)N2[C@@H](c2ccc(OCCOC(=O)[C@@H]3C[C@@H]4C(=O)NCC(=O)N4[C@@H]3c3ccc(O)cc3)cc2)[C@]12C(=O)Nc1ccccc12 | 1.14
[N-]=[N+]=NCc1ccccc1[C@H]1OC(c2ccc(OCCCO)cc2)=N[C@@]1(CCS(=O)(=O)c1ccccc1)C(=O)N1CCOCC1 | 1.17
N[C@@H](Cc1ccccc1)Cn1cc(-c2ccccc2)nn1 | -0.232
CC(C)CNC(=O)[C@@]1(c2ccc([N+](=O)[O-])cc2)CC(=O)N(CC23CC4CC(CC(C4)C2)C3)[C@@H]1c1ccc(CO)cc1I | 1.04
O=C(CCN1CCOCC1)c1cccc(O)c1 | 1.37
COC(=O)C(CC#Cc1ccc2c(c1)[C@]1(C(=O)N2)[C@H](c2ccc(OCCO)cc2)N2[C@H](c3ccccc3)[C@H](c3ccccc3)OC(=O)[C@H]2[C@@H]1C(=O)NC[C@H](O)c1ccccc1)C(=O)OC | 0.826
C#CCN(C(/C=C/c1ccccc1)CO)C(C(=O)O)c1ccccc1 (configuration not stated) | 0.0698
COc1ccc(C(=O)Nc2cccc(CN3C(=O)[C@@]4(O[C@@H](CCn5cc(CCO)nn5)[C@H]([Si](C)(C)c5ccc(OC)cc5)[C@H]4C)c4ccccc43)c2)cc1 | 0.997
O=C(CS)NCCCCCCNC(=O)[C@@H]1C[C@@H]2C(=O)N3CCC[C@H]3C(=O)N2[C@@H]1c1ccc(O)cc1 | -0.252

Structure (SMILES) | composite z-score
CCCNC(=O)[C@@]1(c2ccc([N+](=O)[O-])cc2)CC(=O)N(CC23CC4CC(CC(C4)C2)C3)[C@@H]1c1ccc(CO)cc1 | 0.425
CC(C)c1ccc(NN2C(C(O)c3c(F)cccc3Cl)C=CC3C(=O)N(c4ccccc4)C(=O)C32)cc1 (configuration not stated) | 0.62
COc1ccc([Si](C)(C)[C@@H]2[C@@H](CCn3cc([C@H](O)c4ccccc4)nn3)O[C@]3(C(=O)N(Cc4ccc(N5C(=O)c6cccc7cccc5c67)cc4)c4ccccc43)[C@H]2C)cc1 | -0.456
[N-]=[N+]=Nc1ccccc1C[C@]1(C(=O)NCCN2CCOCC2)N=C(c2ccc(OCCCO)cc2)O[C@H]1c1ccccc1 | 0.484
COC(=O)C[C@@H]1C[C@H](C)[C@]2(O1)C(=O)N(Cc1ccccc1)c1ccc(NC(C)=O)cc12 | 0.603
Cc1ccc([C@H]2C(C(=O)O)=C[C@@H](C)N2S(=O)(=O)c2ccc(C)cc2)cc1 | -0.564
O=C1O[C@H](c2ccccc2)[C@H](c2ccccc2)N2[C@H]1[C@@H](C(=O)O)[C@]1(C(=O)Nc3ccc(C#CC4=CCCCC4)cc31)[C@H]2c1ccc(OCCO)cc1 | 1.25
C=CC(=C)C1=CCO[C@@H]1[C@H]1CCCN1S(=O)(=O)c1ccccc1[N+](=O)[O-] | 0.925
CCC(CC)C(O)C1C=CC2C(=O)N(c3ccccc3)C(=O)C2N1Nc1ccc(C#N)cc1 (configuration not stated) | 0.783
CC(C)N1C(=O)c2ccccc2[C@@H](C(=O)NCCCN(C)C)[C@@H]1c1ccc(CO)cc1 | 0.0328
COC(=O)[C@@]1(Cc2ccc(F)cc2)[C@H]2c3cc(C(=O)N4CCCC4)n(Cc4cccc5ccccc45)c3C[C@H]2CN1C(=O)c1ccccc1 | 0.427
CCOC(=O)[C@H]1C/C=C/C[C@H](C(=O)OCC)C(=O)O[C@H]2[C@@H](OC)O[C@H](CO)[C@@H](OC(=O)Nc3ccc4c(c3)OCO4)[C@@H]2OC1=O | 0.79
COCC(=C=CC[C@@H](O)c1ccc(CO)o1)CCO | 1.26
Cc1cc(C)c(C(O)C2C=CC3C(=O)N(c4ccccc4)C(=O)C3N2Nc2ccc(C#N)cc2)c(C)c1 (configuration not stated) | 1.27
COc1ccc(C#Cc2ccc3c(c2)[C@]2(C(=O)N3)[C@H](c3ccc(O)cc3)N3[C@H](c4ccccc4)[C@H](c4ccccc4)OC(=O)[C@H]3[C@@H]2C(=O)N2CCCCCCC2)cc1 | 1.22
O=C1C2C=CC(C(O)c3ccc(F)cc3)N(Nc3ccccc3)C2C(=O)N1c1ccccc1 (configuration not stated) | -0.0653
COc1cc2c(cc1OC)CN(C(=O)[C@@H]1[C@H]3C(=O)O[C@H](c4ccccc4)[C@H](c4ccccc4)N3[C@H](c3ccccc3OCCO)[C@@]13C(=O)Nc1ccc(C#CCNC(N)=O)cc13)CC2 | 0.518
Cc1ccc(F)cc1S(=O)(=O)N[C@@H]1CCN(Cc2ccc(-c3ccccc3)cc2)C1 | 0.927
